These results are taken from the supplement of paper PMC10338343.

± gives the standard deviation. Where only a bound is given, the exact number is not on record here.
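Further: 1 nM active piRISC with 0.1 nM target library at 33 °C single turnover.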

This assay deals with MILI (PIWIL2) piRISC loaded with piRNA #1 (26 nt). Briefly: pre-steady-state target cleavage rate (min^-1); guide: piRNA #1 5'p-UGAGGUAGUAGGUUGUAUAGUAUCCA; MIWI and MILI are mouse PIWI proteins and EfPiwi is from a freshwater sponge; tags in brackets are library labels; higher = faster piRNA-guided slicing of the target. The settings on record: auxiliary factor: 500 nM mouse GTSF1. The method, boiled down:
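At 33 °C in HEPES–potassium acetate buffer, a transcribed, DNA-blocked target RNA library […] was exposed for 0–8 or 0–960 min to 1 nM active affinity-purified piRISC carrying a single synthetic guide, with or without 500 nM GTSF1 partner protein. Uncleaved targets were sequenced and normalised to depth and to weakly complementary targets. With three trials pooled and k3 capped at 0.0001 min^-1, a burst-and-steady-state fit produced the pre-steady-state cleavage rate.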
As for GGAGACCUAUGAUAUCAACCUACCUACCUCA, the “pre-steady-state target cleavage rate” value worked out at 0.00604 ± 0.0032.
For GGAGACCUUACAUAACAACCUACUACCUCA, the “pre-steady-state target cleavage rate” value worked out at 0.013 ± 0.0048.
GGAGACCUUUCUAUACAAGCUACUACCUCA: the “pre-steady-state target cleavage rate” value stood at 0.159 ± 0.012.
The result for GGAGACCAUACUAUACAACCUACAUGCUCA reads 0.134 ± 0.028; that for GGAGACCUAUCUAUACAAGGAACUACCUCA, 0.0048 ± 0.002.
Take GGAGACCAUACUAUACAUCCUUCUACCUCA: the “pre-steady-state target cleavage rate” value came to 0.042 ± 0.0097.
The result for GGAGACCUAUCUAUACAACCAUCUACCUCA reads 0.00428 ± 0.0031.
Then GGAGACCUAACAAUACAACCUACUUCCUCA, with 0.0651 ± 0.019.
Then GGAGACCUAUCUAUACAACGUACUACCUCA, with 0.0127 ± 0.0028; and GGAGACCUAUGAUAAGAACCUACUUCCUCA, with under 0.0001; and GGAGACCUUAGUAUACAACCAACUACCUCA, with 0.00446 ± 0.0029.
As for GGAGACCAUACUAAACUACCUACUACCUCA, the “pre-steady-state target cleavage rate” value amounted to 0.142 ± 0.013.
Then GGAGACCUAUGAUUACAACCUACCACCUCA, with 0.00484 ± 0.0035; and GGAGACCUAACUAUUGUACCUACUACCUCA, with 0.00477 ± 0.0036; and GGAGACGAUAUUAUACAACCUACUACCUCA, with 0.214 ± 0.013.
On to GGAGACCUAUCUAUACACCUACUACCUCA, for which the “pre-steady-state target cleavage rate” value was 0.00467 ± 0.0029.
Turning to “GGAGACCUAUGAUAACAACCUACUACCUCC [g2:g16:cont:t1C]”, the “pre-steady-state target cleavage rate” value was found to be 0.00493 ± 0.0021.
Then GGAGACCUAUCUAUACUACCAACUACCUCA, with 0.00495 ± 0.0022; and GGAGACCUUACUAUUCAACCUAGUACCUCA, with 0.0486 ± 0.011.
Then GGAGACCUAUGAUAUGUUGCUACUUCCACA, with under 0.0001; and GGAGACCAUUCUAUACAAGCUACUACCUCA, with 0.254 ± 0.018; and GGAGUGGAUACUAUACAACCUAACUACCUCA, with 0.0255 ± 0.0041.
Regarding GGAGACCUAUGAAUACAACCUACGACCUCA, the “pre-steady-state target cleavage rate” value was determined as 0.0047 ± 0.0026.
The result for GGAGUGGAUAGUAAACAACCUACUACCUCA reads 0.0879 ± 0.0084; that for GGAGACCUAUCUUAACAACCUACUACCUCA, 0.0183 ± 0.0045; that for GGAGAGGAUUCUAUAGAACCUACUACCUCA, 0.157 ± 0.011.
The result for GGAGACCUAUCAAUACAACCUACAACCUCA reads 0.0677 ± 0.015; that for GGAGAGGAUACUAUUGUACCUACUACCUCA, 0.131 ± 0.0096.
Then GGAGACCUAUGUAUACAAACUACUACCUCA, with 0.111 ± 0.012.
As for GGAGACCUAUGUAUUCAACCUUCUACCUCA, the “pre-steady-state target cleavage rate” value stood at 0.00294 ± 0.0026.
The result for “GGAGACCUAUCUAUACAAGGAUGAUGGAGA [g13:g20:cont:t1A]” reads under 0.0001; that for GGAGACCUUACUAUUCAACCUACUUCCUCA, 0.0623 ± 0.013.
Then GGAGACCUAACUAUACAAGCAACUACCUCA, with 0.00654 ± 0.0041; and GGAGUGUGAUACUAUACAACCUACUACCUCA, with 0.179 ± 0.0087.
The result for GGAGACCUAUGUAAACUACCUACUACCUCA reads 0.00288 ± 0.0026; that for GGAGACGAUACAUAACAACCUACUACCUCA, 0.114 ± 0.013.
For GGAGACCUAUGUAUGACAACCUACUACCUCA, the “pre-steady-state target cleavage rate” value came to 0.0123 ± 0.0037.
For GGAGAGGUUACUAUACAACCAACUACCUCA, the “pre-steady-state target cleavage rate” value was determined as 0.00725 ± 0.0016.
The result for GGAGACCUAUCUAAACAACCUACUAGCUCA reads 0.0571 ± 0.011.
Then GGAGACCUAUGUAAACAACCUACUACCACA, with 0.00967 ± 0.0036.
